In the library only some 2.6% were active in any assay of this set; here they are far more common.
CCT chaperon mod: modulators of cytosolic chaperonin (CCT/TRiC) activity; purified chaperonin ATPase assay, HTRF ADP detection, 30 min; activity change, % (no concentration beside the values), hits read low; 0.3% of 360,000 active; in the data active = activity change below about -30%; note: % is set by controls: 0 for no effect and ±100 for the full control effect
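TRiC at 40 or 20 nM final (batch-dependent) in 30 mM Tris pH 7.4, 100 mM KCl, 5 mM MgCl2, 1 mM DTT, with compound at single 76 uM and 10 uM ATP, 30 min at 37 deg C. ADP detected by HTRF Transcreener, 665/615 ratio.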
A549 viability: A549 cytotoxicity, counter-screen for Nrf2 inhibitors | A549 ARE-Fluc cells, CellTiter-Fluor viability, 18-24 h | Potency, µM (titrated, usually from 46 µM), without a hit: at the highest dose activity change, negative = cytotoxicity, most hits filed as inhibitors | 0.16% of 390,000 active | AID 504648; note: potency is the fitted concentration of half-maximal effect; % is set by controls: 0 for no effect and ±100 for the full control effect
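A549 ARE-Fluc cells in 5% FBS OPTI-MEM, 5000 cells/well, rested 2 h then exposed to compounds in concentration-response for 18-24 h at 37 °C. Viability by CellTiter-Fluor fluorescence (Ex 405/Em 525) after 30 min; luciferase luminescence (BugLite, 15 min, RT) read afterwards.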
Nrf2 inh: inhibitors of Nrf2 signaling; A549 ARE-Fluc reporter, luciferase luminescence, 18-24 h; Potency, µM (top dose mostly 46 µM), for the others: at the top dose activity change, negative = inhibition, actives largely listed as inhibitors; 2.1% of 360,000 active; AID 504444; note: potency is the fitted concentration of half-maximal effect; % is set by controls: 0 for no effect and ±100 for the full control effect; nearly all actives have a fitted effect of over 60% in size
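Nrf2 activity is the BugLite luminescence, read 15 min after reagent at room temperature, following CellTiter-Fluor cytotoxicity readout (30 min, 37C). Compound titrations were applied for 18-24 h to 5000 A549 ARE_Fluc cells/well in 5% FBS OPTI-MEM.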
A-T KAP1 phos: potential ataxia-telangiectasia treatments restoring KAP-1 phosphorylation | F2112 A-T fibroblasts, KAP-1 phosphorylation AlphaLISA; neocarzinostatin DNA damage 30 min before lysis | Potency, µM (top dose mostly 57.5 µM), inactives show at the top dose activation, usual class: activators | 0.19% of 320,000 active; note: potency is the fitted concentration of half-maximal effect; % of control where 0% means no effect; nearly all actives have a fitted effect of over 45% in size
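ATM-like activity read as KAP-1 phosphorylation via AlphaLISA donor/acceptor antibody pairs after lysis and 6 hr at 25C. Cells were ATM-null patient fibroblasts (F2112, hTERT), dosed 60 min, then exposed to the DSB inducer NCS for 30 min.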
TCR act: T cell receptor activation. primary human leukocytes, anti-CD3, IL-2 HTRF, 48 h. Potency, µM (doses to about 9.22 µM), inactives show at the highest dose activation of IL-2 secretion, hits mostly activators. 330,000 tested, under 10 active; note: % of control where 0% means no effect
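Primary human leukocytes receive a-CD3 beads and test compound and are incubated 48 hr. Secreted IL-2 is then assayed by HTRF, measuring 665nm acceptor emission after 320nm excitation of the europium donor.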
Nrf2 ARE act: Nrf2 pathway activation; 0.31% of 410,000 active; AREc32 ARE-luciferase reporter (MCF7-derived line), luminescence, 24 h; AID 624171; Potency, µM (top dose mostly 46.1 µM), for inactives: top-dose activation, actives largely listed as activators; note: potency is the fitted concentration of half-maximal effect; % of control where 0% means no effect; nearly all actives have a fitted effect of over 65% in size
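Reporter line AREc32 (ARE-Fluc), seeded overnight in OPTI-MEM with 5% FBS; compound pin-transferred, 24 hr at 37 deg C, 5% CO2; luminescent read-out.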
* = called active by the depositor; ? = inconclusive; / = no result given; [ ] = another dose, or the depositor's remark. Unless noted, calls come from the whole dose curve; as a rule, active = well fitted curve in the direction sought with a large enough effect; inconclusive = small, poorly fitted or top-dose-only effect, or another doubt; inactive = no such curve, though single readings can be large; an effect the other way counts as inactive or inconclusive.

SMILES | CCT chaperon mod | A549 viability | Nrf2 inh | A-T KAP1 phos | TCR act | Nrf2 ARE act
O=c1c(-c2nnc(SCc3ccc(Cl)cc3)o2)cccn1Cc1ccccc1 | -2 | ? | 21µM* | 20% | -4% | 0%
C(=N\Nc1ccc2ccccc2n1)/c1ccc2c(c1)OCCO2 | 1 | -6% | ? | 6% | 5% | -2%
COc1cc2ccccc2cc1C(=O)N1CC(C)CC(C)C1 (stereo not given) | -2 | -14% | 12µM* | 1% | -3% | -1%
COc1ccc(-n2c(=S)[nH]c3cc(C(=O)Nc4ccc(F)cc4)ccc3c2=O)c(OC)c1 | 2 | 1% | 21µM* | -5% | -1% | 4%
O=C(Cc1ccc(S(=O)(=O)N2CCCC2)s1)N1CCN(c2ccccc2)CC1 | -93* | 0% | 4% | 2% | -5% | 0%
COCCCN1CN=C(NS(=O)(=O)c2ccc(NC(C)=O)cc2)NC1 | / | 2% | 5% | / | / | 1%
Cc1ccc(C2N3CC4(C)CN2CC(c2ccccc2)(C3)C4=O)cc1 (stereo not given) | / | -5% | -9% | / | / | 0%
N#C/C(=C/c1ccc(N2CCCCCC2)o1)c1cccc(F)c1 | -3 | ? | / | ? | -5% | 13µM*
Cc1ccc(S(=O)(=O)N2CCCCC2)cc1NC(=O)CSc1nccn1C | 1 | -5% | -3% | 1% | 1% | 0%
CN(C)c1cccc2c(S(=O)(=O)N3CCCC3)cccc12 | 2 | 3% | -6% | 20µM* | -2% | 1%
COc1cccc(CN(C)C(=O)c2cc(COc3ccc(-n4cncn4)cc3)on2)c1 | 0 | -9% | ? | 12% | 7% | 0%
CC1CCCN(S(=O)(=O)c2ccc(C(=O)Nc3nnc(-c4ccccn4)o3)cc2)C1 (stereo not given) | 0 | 0% | 13µM* | 2% | 0% | 2%
OC(Cc1ccnc2ccccc12)C(Cl)(Cl)Cl (stereo not given) | -1 | -15% | 18µM* | / | 5% | -1%
C#CC[N+]1(CC#Cc2ccccc2)CCCCC1 | 0 | -3% | -14% | -1% | -2% | -1%
O=C(Nc1c(O)c2ccccc2[nH]c1=O)c1ccco1 | 2 | 2% | 6% | -10% | -5% | 10µM*
CN1CCN(c2nc(-c3ccccn3)nc3ccccc23)CC1 | 2 | -15% | 5% | -1% | -4% | -1%
Cc1ccc(S(=O)(=O)N2CCC(C(=O)Nc3ccccc3N3CCCC3)CC2)cc1C | -3 | -6% | 2% | 1% | -3% | 1%
Cc1nnc(-c2ccccc2)o1 | -2 | 2% | -7% | 6% | 1% | 0%
CC1OC(CC(=O)O)CC2=C1C(=O)c1c(O)cccc1C2=O (stereo not given) | 0 | 15µM* | 21µM* | / | -20% | -1%
COc1ccc(OC)c(NC(=O)C2COc3ccccc3O2)c1 (stereo not given) | -2 | -7% | -10% | 5% | 0% | 4%
CCn1c(C(=O)N2CCCC(C(=O)NCCCc3ccccc3)C2)cc2sccc21 (stereo not given) | 0 | ? | 16µM* | 6% | -1%[46.1 µM] | 3%
O=S(=O)(c1cccs1)N1CCN(c2ccc(Cl)cc2)CC1 | 0 | 1% | -18% | 0% | 1% | 1%
CCOc1cccc2cc(C(=O)N3CC(C)OC(C)C3)c(=O)oc12 (stereo not given) | -5 | 2% | 3% | 2% | 3% | -1%
O=C1NC[C@@H](CCCCN2C[C@H](Cc3ccccc3)N(CC3CCCCC3)C(=O)C2=O)N(Cc2ccccc2)C1=O | 0 | / | / | / | / | 0%
COc1nccnc1NS(=O)(=O)c1ccc(NC(=S)NC(=O)c2cccc(F)c2)cc1 | -63* | 1% | 2% | 16% | 7%[46.1 µM] | 4%
SMILES | CCT chaperon mod | A549 viability | Nrf2 inh | A-T KAP1 phos | TCR act | Nrf2 ARE act
COc1ccc(-c2cc(C)nc3c(-c4ccc(OC)c(OC)c4)c(C)nn23)cc1 | / | -20% | ? | / | / | -1%
CC(OC(=O)c1snc(C(=O)NC2CCCCC2)c1N)C(=O)NC(C)(C)C (stereo not given) | -2 | -20% | 11µM* | 8% | 3%[46.1 µM] | 0%
Cn1c(=O)c2c(nc(NCCc3ccccc3)n2CC(=O)NCCc2ccccc2)n(C)c1=O | 0 | 0% | -2% | 2% | -7% | 0%
O=C(Nc1cc(Sc2ccccn2)cc([N+](=O)[O-])c1)c1cccc(F)c1 | -2 | -9% | 18µM* | -3% | 1%[46.1 µM] | 6%
O=C(N/N=C\c1c(O)ccc2ccccc12)c1ccc(O)cc1 | 1 | -15% | -20% | 3% | 0% | -1%
COc1ccc(Nc2nnc(SCC(=O)/C=C3/N(C)c4ccccc4C3(C)C)s2)cc1 | -11 | ? | 23µM* | -3% | -4%[46.1 µM] | 6%
Cc1ccccc1NC(=O)/C(C#N)=C/c1ccc(Cl)cc1Cl | / | -1% | 0% | / | / | 0%
Cc1csc2c(=O)sc(NC(=O)c3cccs3)nc12 | -2 | -11% | ? | 2% | -5% | 3.5µM*
COc1ccc(NC(=O)C[C@H]2C(=O)N(C3CCCCC3)C[C@@H]2c2ccccc2)cc1 | 1 | / | / | / | / | 0%
COc1ccc(CN(C(=O)CSc2nnc(-c3c[nH]c4ccccc34)o2)c2ccc(F)cc2)cc1OC | 2 | ? | 12µM* | / | 7%[46.1 µM] | 0%
CCOc1ccccc1OCC(=O)Nc1nc2ccccc2[nH]1 | -9 | 3% | 0% | -5% | 2% | 3%
O=C(NCCS(=O)(=O)N1CCN(c2ccccc2F)CC1)c1ccc(Br)cc1 | 2 | 9% | 20% | 2% | 0% | 0%
O=C(Nc1nccs1)C1CCN(S(=O)(=O)c2c(Cl)cccc2Cl)CC1 | 3 | -12% | 16µM* | 0% | 1% | 0%
Cc1cccc(N2CCN(S(=O)(=O)c3ccc(-c4ccc(=O)[nH]n4)o3)CC2)c1C | -2 | ? | 13µM* | 1% | 1% | -1%
Cc1ccc2nc(-c3ccc(O)cc3)oc2c1 | 0 | 1% | 6.5µM* | -6% | 0% | 0%
Cc1cccc(N2CCN(CC(=O)Nc3ccc(S(=O)(=O)N4CCOCC4)cc3)CC2)c1C | 0 | -14% | 16µM* | 8% | 5% | 0%
CC(=O)N1CCN(c2ccc(NCc3cccc(C)c3)cc2)CC1 | / | -3% | 15µM* | -4% | 4% | 6%
O=C(Nc1ccc(C(F)(F)F)cc1)c1csc(-c2ccncc2)n1 | 0 | -11% | 18µM* | -1% | -14% | 8%
Cc1occc1C(=O)N/N=C/C(Br)=C\c1ccccc1 | 0 | 1% | ? | 1% | 0% | 14µM*
COc1ccc(C(=O)NC(=S)Nc2ccc3c4c(cccc24)CC3)cc1OC | -3 | -16% | 7.3µM* | -6% | 1%[46.1 µM] | -1%
